Data from PubChem BioAssay.
Calls of active or inactive are those of the source.

How the values were obtained:
[1] = tested on: PRMT1 (protein arginine N-methyltransferase 1); experiment: small molecules binding arginine methyltransferase PRMT1 – biochemical, small-molecule microarray, 635 nm fluorescence, primary screen (AID 1088); details: higher = more signal;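 also: binding of Prmt1 protein to compounds spotted on small-molecule microarray slides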
[2] = growth effects on S. cerevisiae YJM789 – YJM789 clinical isolate, OD600, 24 h, basal, primary screen (AID 1089); details: higher = more signal, called active from +8 up or from −8 down;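 also: growth of clinical yeast isolate S. cerevisiae YJM 789 seeded 1000 cells per well; test concentration not given here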
[3] = S. pombe growth modifiers, basal conditions – strain 972, OD600, 24 h, no modulator, primary screen (AID 1090);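 also: basal condition with compound alone and no growth modifier present; test concentration not given here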; details: S. pombe 972 growth, higher = more signal, called active from +8 up or from −8 down
[4] = budding yeast growth modifiers under rapamycin – strain BY4716, OD600, 96 h, primary screen (AID 1091); also: test concentration not given here; details: S. cerevisiae BY4716 + rapamycin, higher = more signal, called active from +8 up or from −8 down
[5] = target: Torsin-1A-interacting protein 2 (Homo sapiens) (UniProt Q8NFQ8); experiment: small molecules binding lysate-expressed LULL1 – cell lysate, human LULL1 lysate, 635/667 nm fluorescence, primary screen (AID 1092); details: small-molecule microarray, hLULL1 lysate binding, 635 nm fluorescence; higher = more signal;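 also: probe is lysate of COS7 cells overexpressing human LULL1; score merges per-feature 667 nm fluorescence with signal-to-noise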
Sequence of Torsin-1A-interacting protein 2 (Homo sapiens) (Q8NFQ8 whole entry, looked up): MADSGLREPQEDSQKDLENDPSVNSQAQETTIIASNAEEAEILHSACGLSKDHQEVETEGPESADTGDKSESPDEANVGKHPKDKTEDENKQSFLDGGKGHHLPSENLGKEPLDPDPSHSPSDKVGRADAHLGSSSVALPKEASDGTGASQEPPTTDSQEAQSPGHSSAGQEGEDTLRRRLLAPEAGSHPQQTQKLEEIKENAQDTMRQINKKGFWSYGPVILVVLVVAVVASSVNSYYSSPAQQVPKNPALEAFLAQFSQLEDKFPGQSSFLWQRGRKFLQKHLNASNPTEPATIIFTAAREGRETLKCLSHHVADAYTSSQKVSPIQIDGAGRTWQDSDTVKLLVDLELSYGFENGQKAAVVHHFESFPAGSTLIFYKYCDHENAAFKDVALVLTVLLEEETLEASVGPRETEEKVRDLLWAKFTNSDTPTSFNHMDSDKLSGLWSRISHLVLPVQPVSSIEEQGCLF

[6] = optical density change of DRC41 E. coli – strain DRC41, OD650, 24 h, E. coli filamentation project, primary screen (AID 1093);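 also: MC1000 strain lacking acrAB efflux and sulA so SOS filamentation is blocked; test concentration not given here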; details: E. coli DRC41 growth, higher = more signal, called active from +8 up or from −8 down
[7] = probe aLefty2 binding to arrayed compounds – biochemical, biotinylated probe, 635/667 nm fluorescence, primary screen (AID 1094); details: small-molecule microarray, higher = more signal;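 also: score merges spot fluorescence near 667 nm with spot signal-to-noise ratio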
[8] = tested on: Noggin (protein binding on small-molecule microarray); experiment: small molecules binding Noggin protein – biochemical, 635/667 nm fluorescence, primary screen (AID 1095); details: 635 nm fluorescence, higher = more signal;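 also: score merges 667 nm feature fluorescence with signal to noise over triplicate slides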
[9] = target: Neurogenic locus notch homolog protein 3 (Homo sapiens) (UniProt Q9UM47); experiment: small molecules binding NOTCH3 protein – biochemical, 635/667 nm fluorescence, primary screen (AID 1096); details: small-molecule microarray, 635 nm fluorescence, higher = more signal
Sequence of Neurogenic locus notch homolog protein 3 (Homo sapiens) (Q9UM47 whole entry, looked up): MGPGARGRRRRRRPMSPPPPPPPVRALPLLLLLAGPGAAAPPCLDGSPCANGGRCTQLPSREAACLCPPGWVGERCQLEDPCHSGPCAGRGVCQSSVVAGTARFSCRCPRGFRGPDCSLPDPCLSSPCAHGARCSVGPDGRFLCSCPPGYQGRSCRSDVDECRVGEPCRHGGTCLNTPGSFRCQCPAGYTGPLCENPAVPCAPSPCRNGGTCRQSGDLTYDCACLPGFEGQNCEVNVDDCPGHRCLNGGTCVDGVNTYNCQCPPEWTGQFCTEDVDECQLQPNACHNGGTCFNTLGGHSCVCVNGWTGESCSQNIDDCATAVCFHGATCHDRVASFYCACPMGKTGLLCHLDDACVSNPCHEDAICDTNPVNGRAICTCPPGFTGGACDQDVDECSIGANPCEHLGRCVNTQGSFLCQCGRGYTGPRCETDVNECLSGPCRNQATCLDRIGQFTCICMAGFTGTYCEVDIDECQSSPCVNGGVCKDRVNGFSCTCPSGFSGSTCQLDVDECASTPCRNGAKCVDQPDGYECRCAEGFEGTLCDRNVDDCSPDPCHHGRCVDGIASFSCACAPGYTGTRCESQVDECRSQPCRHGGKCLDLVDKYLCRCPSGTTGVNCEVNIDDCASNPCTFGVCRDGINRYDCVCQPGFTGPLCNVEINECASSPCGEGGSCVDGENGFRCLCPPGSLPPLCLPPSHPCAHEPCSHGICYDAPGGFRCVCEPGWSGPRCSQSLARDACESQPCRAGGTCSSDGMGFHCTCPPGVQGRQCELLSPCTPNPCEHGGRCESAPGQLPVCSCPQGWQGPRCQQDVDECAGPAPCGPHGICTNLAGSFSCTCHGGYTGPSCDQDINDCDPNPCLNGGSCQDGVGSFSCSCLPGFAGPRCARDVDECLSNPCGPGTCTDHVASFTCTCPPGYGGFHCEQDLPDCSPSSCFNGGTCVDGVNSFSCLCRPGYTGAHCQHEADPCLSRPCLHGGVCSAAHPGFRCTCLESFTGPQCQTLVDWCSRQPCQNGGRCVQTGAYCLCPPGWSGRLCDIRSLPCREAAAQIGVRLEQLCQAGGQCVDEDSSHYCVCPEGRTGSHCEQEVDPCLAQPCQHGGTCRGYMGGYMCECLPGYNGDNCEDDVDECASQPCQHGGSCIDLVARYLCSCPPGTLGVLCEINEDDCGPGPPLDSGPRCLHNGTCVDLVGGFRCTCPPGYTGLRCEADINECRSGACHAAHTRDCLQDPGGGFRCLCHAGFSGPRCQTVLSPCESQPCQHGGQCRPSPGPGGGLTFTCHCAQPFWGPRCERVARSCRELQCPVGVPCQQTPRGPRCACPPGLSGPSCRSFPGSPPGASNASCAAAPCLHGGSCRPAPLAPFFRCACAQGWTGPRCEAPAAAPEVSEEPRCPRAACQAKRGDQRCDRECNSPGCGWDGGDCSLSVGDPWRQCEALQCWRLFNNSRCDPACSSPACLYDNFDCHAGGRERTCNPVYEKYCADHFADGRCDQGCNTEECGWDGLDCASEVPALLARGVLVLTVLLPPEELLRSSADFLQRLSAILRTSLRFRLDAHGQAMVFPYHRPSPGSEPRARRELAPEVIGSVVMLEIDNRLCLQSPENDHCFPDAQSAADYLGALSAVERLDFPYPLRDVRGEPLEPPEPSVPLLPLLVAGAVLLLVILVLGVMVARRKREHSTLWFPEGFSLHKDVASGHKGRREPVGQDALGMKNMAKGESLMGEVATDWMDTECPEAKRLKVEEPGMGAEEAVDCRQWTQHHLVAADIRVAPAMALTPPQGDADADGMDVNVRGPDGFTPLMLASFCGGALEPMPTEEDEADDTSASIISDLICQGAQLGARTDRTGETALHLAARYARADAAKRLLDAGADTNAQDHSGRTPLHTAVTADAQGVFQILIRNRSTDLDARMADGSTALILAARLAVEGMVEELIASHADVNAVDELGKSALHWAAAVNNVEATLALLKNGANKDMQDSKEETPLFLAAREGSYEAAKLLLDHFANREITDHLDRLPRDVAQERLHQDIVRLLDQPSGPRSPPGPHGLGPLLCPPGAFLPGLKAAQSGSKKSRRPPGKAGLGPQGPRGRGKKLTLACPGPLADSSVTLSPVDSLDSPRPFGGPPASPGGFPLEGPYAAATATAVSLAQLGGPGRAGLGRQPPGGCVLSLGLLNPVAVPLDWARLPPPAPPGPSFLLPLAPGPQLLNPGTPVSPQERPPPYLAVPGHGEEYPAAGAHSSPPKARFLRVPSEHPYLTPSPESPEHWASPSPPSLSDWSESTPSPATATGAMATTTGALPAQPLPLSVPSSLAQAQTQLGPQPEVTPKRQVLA

[10] = probe aEGFR binding to arrayed compounds – biochemical, biotinylated probe, 635/667 nm fluorescence, primary screen (AID 1097); details: small-molecule microarray, higher = more signal;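 also: probe is a biotinylated anti-EGFR antibody binding compounds printed on slides; score combines fluorescence near 667 nm and signal to noise of each spot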

Structure (SMILES) | composite z-score [1] | z-score [2] | z-score [3] | z-score [4] | composite z-score [5] | z-score [6] | composite z-score [7] | composite z-score [8] | composite z-score [9] | composite z-score [10]
C=C(CCCC)C(=O)CC[C@H](OC(=O)c1ccccc1-c1ccccc1C(=O)O)c1ccccc1OCCO | 0.774 | 0.604 (inactive) | -0.659 (inactive) | -0.918 (inactive) | 0.189 | 1.07 (inactive) | -0.183 | 0.512 | -0.025 | -0.162
C=C(COC)C(=O)CC[C@H](OC(=O)c1cccnc1)c1ccc(CO)o1 | 1.33 | -1.26 (inactive) | -0.292 (inactive) | -0.35 (inactive) | 0.103 | -0.252 (inactive) | -0.132 | 1.1 | 1.02 | -0.0313
O=C(CS)NCCCCCCNC(=O)[C@@H]1C[C@@H]2C(=O)NCC(=O)N2[C@@H]1c1ccc(O)cc1 | 0.801 | -2.07 (inactive) | 0.172 (inactive) | -0.436 (inactive) | 2.92 | 0.869 (inactive) | -0.0692 | -0.728 | -0.028 | -0.218
COc1cc(NN2C(C(O)c3cc(OC)c(OC)c(OC)c3)C=CC3C(=O)N(c4ccccc4)C(=O)C32)cc(OC)c1OC (stereo not given) | 1.51 | 0.613 (inactive) | 0.712 (inactive) | 0.219 (inactive) | 2.93 | -1.94 (inactive) | 0.688 | 1.34 | 1.02 | 0.139
CC(C)(C)OC(=O)CC[C@]12N=C(c3ccc(OCCCO)cc3)O[C@H]1c1ccccc1N(Cc1ccccc1)C2=O | 1.54 | 0.429 (inactive) | -1.1 (inactive) | 5.79 (inactive) | 2.72 | 0.911 (inactive) | 0.12 | 0.938 | 0.967 | -0.128
